Results reported in PubChem BioAssay AID2685 (National Center for Advancing Translational Sciences (NCATS), 2010).
Screen size: about 320,000 compounds; about 2,100 (0.66%) were called active. Not shown: some 53% with an inconclusive outcome. The call rests on the fitted dose curve; in most records, active means well fitted inhibition curve with a large enough effect in the signal ratio, with a control signal flat (not every such curve was filed as active); inconclusive means small, poorly fitted or top-dose-only effect, or effect the other way, or a change in a side signal; inactive means flat fitted curve, though single readings scatter; the % refers to the signal ratio. The entries come from a sample that favours actives as a whole.

Assay: qHTS Assay for Lipid Storage Modulators in Drosophila S3 Cells;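 on cell number change: cells counted by Cell Tracker Red CMTPX staining in the red channel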; on lipid storage change, negative = inhibition: on the % scale 0 is the no-effect control and ±100 the full control effect
Settings: BODIPY lipid droplet fluorescence, 18-24 h, cells fed with added oleic acid; cell number change: measured here: cell count max response; series mostly up to 46.1 µM; lipid storage change, negative = inhibition: at the top concentration
Description: NIH Molecular Libraries Probe Production Centers Network [MLPCN] NIH Chemical Genomics Center [NCGC] MLPCN Grant: 1 R03 MH085686-01 Assay Submitter (PI): Beller, Mathias; Max-Planck-Institut fur Biophysikalische Chemie NCGC Assay Overview: Storing lipids as a reservoir for energy or the anabolism of elementary metabolites is a common feature of probably all cells and is conserved from bacteria to humans. The universal cellular lipid storage organelle is the so-called lipid storage droplet (LD). Although ubiquitous, LDs share a simple structure composed of a hydrophobic core that harbors the storage lipids, which is shielded by a droplet-specific phospholipid monolayer to which proteins are attached. The current model of LD biogenesis involves an incorporation of the lipid core into the membrane leaflets of the endoplasmic reticulum (ER) followed by a subsequent budding-like maturation of a LD, which ultimately pinches off. Once released, LD volume can increase by localized lipogenesis or fusion of existing droplet. Storage lipids are re-mobilized enzymatically by lipase activity. Lipase regulation in the adipocyte is heavily studied and involves multiple components including catecholamine signaling, the LD-associated proteins Perilipin and comparative gene identification (CGI-58) and at least two lipases named hormone sensitive lipase (HSL) and adipocyte triglyceride lipase (ATGL). LD regulation outside of the adipocyte is poorly understood and only few components are known. However, there is an urgent need to learn more about ectopic fat depots as mislocalized storage of lipids, for example in the liver or muscle, is an eminent health problem associated with insulin resistance or the metabolic syndrome. We developed a laser-scanning cytometer assay to enable 1,536-well screening and combined the results of the small molecules screen with an RNAi database based on lipid storage.
Triacsin C (Sigma-Aldrich T-4540), an inhibitor of long-chain fatty acyl CoA synthetase that blocks synthesis of triglycerides, was used as a positive control for lipid under-storage. A total of 23 nL of compound solution of different concentrations were transferred to the assay plates using a Kalypsys pin tool equipped with a 1,536-pin array containing 10-nL slotted pins (FP1S10, 0.457-mm diameter, 50.8 mm long; V&P Scientific). One microliter of oleic acid (400 uM) was added, and the plate was lidded with stainless steel rubber gasket lined lids containing pinholes. […] Fluorescence was detected by excitation of the fluorophores with a 488-nm laser on an Acumen Explorer (TTP Lab Tech). The total intensity in channel 2 (500-530 nm) reflected lipid droplet accumulation. Cells were detected using channel 3 (575-640 nm) with 5-um width and 100-um depth filters. The ratio of the number of objects in PMT channel 2 over the number of objects in PMT channel 3 was also calculated. Percent activity was computed relative to an internal control (100% inhibited lipid droplet deposition due to the presence of 20 uM Triacsin C), which was added to 32 wells/plate.
Potency means the concentration at half of the fitted maximal effect.

Row | SMILES | Potency | cell number change [%] | lipid storage change, negative = inhibition | outcome
1 | COc1cccc(N(C(C)=O)C2=NCCCS2)c1 | – | 4.22 | -1.29% (inactive) | –
2 | O=C1CN=C(c2ccccc2)c2ccccc2N1Cc1ccc(C(F)(F)F)cc1 | – | – | – | inactive
3 | CN1C2CCC1CC(OC(=O)c1cc(Cl)cc(Cl)c1)C2 (configuration not stated) | 23.1 µM (active) | – | – | –
4 | CN(C)c1ccc(NC(=O)CN2C(=O)CN=C(c3ccccc3)c3ccccc32)cc1 | 10.3 µM (active) | -43.3 | – | –
5 | CCC(=NCCO)c1c(O)n(-c2ccc(Cl)cc2)c(=O)[nH]c1=O | – | 11.3 | 2.83% (inactive) | –
6 | CCOC(=O)c1ccc(S(=O)(=O)n2c(=O)oc3ccccc32)cc1 | 20.6 µM (active) | – | – | –
7 | COc1ccccc1CNCCc1ccc(F)cc1 | – | -5.32 | -8.79% (inactive) | –
8 | OC1(CN2CCOCC2)C2CC3CC(C2)CC1C3 (configuration not stated) | 8.2 µM (active) | -6.79 | – | –
9 | CCC(CC)NCc1c[nH]c2ccccc12 | – | -0.482 | -2.64% (inactive) | –
10 | CCCCc1nc2ccccc2c(=O)n1-c1ccccc1O | – | -9.96 | -5.09% (inactive) | –
11 | N#Cc1ccc(Cn2cc(C=O)c3ccccc32)cc1 | – | 15.7 | – | inactive
12 | Cc1ccc2[nH]c3c(c2c1)CN(C(=O)CN1C[C@H]2C[C@@H](C1)c1cccc(=O)n1C2)CC3 | – | 14.9 | – | inactive
13 | COc1ccc(Oc2c(C)oc3cc(OC(=O)N(C)C)ccc3c2=O)cc1 | – | 27.6 | 3.93% (inactive) | –
14 | CCCNS(=O)(=O)c1ccc(OCC(=O)N2CCN(Cc3ccc4c(c3)OCO4)CC2)c(C)c1 | – | -6.04 | -21.8% (inactive) | –
15 | CN(C(=O)CNC(=O)OCc1ccccc1)c1ccc(Br)cc1C(=O)c1ccccc1Cl | – | 9.34 | 17.8% (inactive) | –
16 | CCCCn1c(O)c(C(CC)=Nc2ccc(C(=O)O)cc2)c(=O)[nH]c1=O | – | 5.66 | 5.22% (inactive) | –
17 | CCC(=NCc1ccco1)c1c(O)n(-c2ccccc2)c(=O)[nH]c1=O | – | 12.1 | 15.4% (inactive) | –
18 | O=C(Nc1ccc(Cl)cc1C(=O)c1ccccc1Cl)c1ccco1 | – | -6.61 | -1.31% (inactive) | –
19 | OC(c1ccccc1)(c1ccccc1)C1CCNCC1 | 25.9 µM (active) | – | – | –
20 | CCOC(=O)c1c(C=O)c2ccccc2n1Cc1ccccc1 | – | 3.55 | 17.4% (inactive) | –
21 | CCN(CC)c1nc2c(C)cccn2c(=O)c1C=C1C(=O)NC(=O)NC1=O | – | 3.76 | 2.13% (inactive) | –
22 | COc1cccc2cc(-c3cc(=O)oc4ccc(OC(=O)N(C)C)cc34)oc12 | – | -3.98 | 25.5% (inactive) | –
23 | O=C(COc1ccc(Cl)cc1)N(c1ccccc1Cl)C1CN2CCC1CC2 (configuration not stated) | – | -2.19 | 17.1% (inactive) | –
24 | Cc1c(NC(NC(=O)CF)C(Cl)(Cl)Cl)c(=O)n(-c2ccccc2)n1C (configuration not stated) | – | 8.45 | -0.0201% (inactive) | –
25 | CCN(CC)S(=O)(=O)c1cc(NC(=O)C(C)N2CC=C(c3ccccc3)CC2)ccc1C (configuration not stated) | – | -3.32 | 2.66% (inactive) | –
26 | O=C1NC(=O)C(Cc2cccs2)C(=O)N1 | 25.9 µM (active) | -13 | – | –

Row | SMILES | Potency | cell number change [%] | lipid storage change, negative = inhibition | outcome
27 | CC(=O)N(C1=NCCCS1)c1ccc(Cl)cc1 | – | -2.46 | 4.02% (inactive) | –
28 | COc1ccc(C(=O)C(C)(C)NO)cc1 | 3.26 µM (active) | -1.48 | – | –
29 | O=C(O)C(O)(c1ccccc1)C1CCCCC1 (configuration not stated) | – | -9.04 | 6.74% (inactive) | –
30 | CC(=O)N1N=C2C3CCN(CC3)C2C1c1ccccc1 (configuration not stated) | – | 1.69 | – | inactive
31 | C=C(COC(C)=O)CC1CC(O)[C@]2(C)OC3CC4OC5C[C@]6(C)O[C@]7(C)CCC8OC9C[C@]%10(C)OC%11C(C)=CC(=O)OC%11CC%10OC9C[C@@H](C)C8OC7CC6O[C@]5(C)C/C=C\C4OC3CC2O1 (some centres not stated) | – | – | -27.9% (inactive) | –
32 | COc1ccc(C(=O)OC2C[C@H]3CC[C@H](C2)N3C)cc1OC (some centres not stated) | – | – | – | inactive
33 | COc1ccc2ccc(O)c(CN3CC=C(c4ccccc4)CC3)c2c1 | – | 13.7 | -22% (inactive) | –
34 | CCOP(=O)(OCC)C(Cc1ccccc1)NC(C)=O (configuration not stated) | – | 6.58 | -8.92% (inactive) | –
35 | CC1(C)C2CC=C(CN3CCOCC3)C1C2 (configuration not stated) | – | 1.35 | -7.26% (inactive) | –
36 | CCC12CN3CCN(CC(C3)/C1=N\O)C2 | – | -11.3 | – | inactive
37 | CN(C)c1ccc(NC(=O)CN2C(=O)CN=C(c3ccccc3)c3cc(Cl)ccc32)cc1 | – | 4.79 | -4.46% (inactive) | –
38 | O=C(Nc1ccc(Br)cc1)c1nn(C23CC4CC(CC(C4)C2)C3)cc1Br | – | 0.69 | 20.5% (inactive) | –
39 | CC1(C)COC(Nc2ccc(Cl)cc2)=N1 | – | 0.527 | 7.18% (inactive) | –
40 | COc1ccccc1C(=O)C1CCCN(Cc2cnc(C)s2)C1 (configuration not stated) | – | 3.73 | 2.31% (inactive) | –
41 | COc1cc(/C=C2\C(=O)NC(=O)N(c3ccccc3)C2=O)cc(OC)c1OC | 0.731 µM (active) | – | – | –
42 | OC(c1ccccc1)(c1ccccc1)C1CCCN1 (configuration not stated) | – | -1.52 | 2.1% (inactive) | –
43 | CC(C)(C)N(NC(=O)c1ccccc1)C(=O)c1ccccc1 | – | 1.15 | 3.31% (inactive) | –
44 | CCN1CCN(C(=O)Cc2ccccc2OC)CC1 | – | 5.49 | 6.25% (inactive) | –
45 | CC1(O)CCN2C(=O)CCc3cccc1c32 (configuration not stated) | – | -14.6 | -0.531% (inactive) | –
46 | CN(C)C(=O)Oc1cccc(NC(=O)N2CCOCC2)c1 | – | -25 | -2.7% (inactive) | –
47 | O=C(Nc1ccc(OC(=O)N2CCCC2)cc1)N1CCOCC1 | – | 2.4 | 0.334% (inactive) | –
48 | CN1C(=O)C(Cc2cccs2)C(=O)N(C)C1=O | – | 1.68 | -6.34% (inactive) | –
49 | Cc1ccc2c(c1)C1CN(C)CCC1N2C(=O)c1cccnc1Cl (configuration not stated) | – | -4.72 | 7.31% (inactive) | –
50 | Cn1c(=O)c2c(nc(N/N=C/c3c(O)n(-c4ccccc4)c(=S)[nH]c3=O)n2C)n(C)c1=O | – | 0.523 | 12.3% (inactive) | –
51 | CCCCCCn1c(=O)c(C(=O)Nc2ncccc2O)c(O)c2ccccc21 | 7.31 µM (active) | -21.9 | – | –
52 | CCOC(=O)C1(CCc2ccccc2)CCN(Cc2csc(C(C)=O)c2)CC1 | – | 3.18 | -8.12% (inactive) | –
